Results reported in PubChem BioAssay (NCATS).
Records with an inconclusive call do not appear. Unless noted, the call rests on the fitted dose curve; in most records, active means well fitted curve in either direction with a large enough effect (not every such curve was filed as active); inconclusive means small, poorly fitted or top-dose-only effect, or another doubt; inactive means flat fitted curve, though single readings scatter.

Assays:
[1] = AP1 Signaling Pathway (AID 357); conditions: ME-180 AP-1-bla reporter, EGF-induced, beta-lactamase ratio, 5 h; at 17.2 µM (top of the series) unless noted;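 further: ME-180 reporter cells stimulated with EGF at its EC50 level; on the % scale 0 is the no-effect control and ±100 the full control effect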
In short: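 Beta-lactamase reporter under AP-1 response element, ME-180 background. Stimulus: EC50 EGF. Compound exposure 5 h, 37 °C. Detection: CCF4, 2.5 h RT, 460/530 nm. Values: AC50 from titration.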

[2] = Stat Signaling Pathway (AID 446); conditions: ME-180 (cervical carcinoma) SIE beta-lactamase reporter, IL-6 stimulated, 5 h; at 17.2 µM (top of the series) unless noted;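 further: ME-180 cervical cancer cells given 40 pM IL-6 alongside compound; SIE-controlled beta-lactamase reporter measured as 460/530 nm FRET emission ratio; on the % scale 0 is the no-effect control and ±100 the full control effect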
In short: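 Emission at 460 and 530 nm (excitation 405 nm) reports SIE-controlled beta-lactamase in ME-180 cells. Cells received compound with 40 pM IL-6 for 5 hrs at 37 C; data scaled between 300 pM IL-6 and 125 nM JAK-inhibitor controls.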

[3] = biological target: Glucocorticoid receptor (Homo sapiens) (UniProt P04150); assay: GR-GFP Redistribution (AID 450;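 active means compounds whose dose series gives a full or clear partial fitted curve of increased nuclear translocation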; further: potency means the concentration at half of the fitted maximal effect)
Glucocorticoid receptor (Homo sapiens), sequence (P04150 whole entry, looked up): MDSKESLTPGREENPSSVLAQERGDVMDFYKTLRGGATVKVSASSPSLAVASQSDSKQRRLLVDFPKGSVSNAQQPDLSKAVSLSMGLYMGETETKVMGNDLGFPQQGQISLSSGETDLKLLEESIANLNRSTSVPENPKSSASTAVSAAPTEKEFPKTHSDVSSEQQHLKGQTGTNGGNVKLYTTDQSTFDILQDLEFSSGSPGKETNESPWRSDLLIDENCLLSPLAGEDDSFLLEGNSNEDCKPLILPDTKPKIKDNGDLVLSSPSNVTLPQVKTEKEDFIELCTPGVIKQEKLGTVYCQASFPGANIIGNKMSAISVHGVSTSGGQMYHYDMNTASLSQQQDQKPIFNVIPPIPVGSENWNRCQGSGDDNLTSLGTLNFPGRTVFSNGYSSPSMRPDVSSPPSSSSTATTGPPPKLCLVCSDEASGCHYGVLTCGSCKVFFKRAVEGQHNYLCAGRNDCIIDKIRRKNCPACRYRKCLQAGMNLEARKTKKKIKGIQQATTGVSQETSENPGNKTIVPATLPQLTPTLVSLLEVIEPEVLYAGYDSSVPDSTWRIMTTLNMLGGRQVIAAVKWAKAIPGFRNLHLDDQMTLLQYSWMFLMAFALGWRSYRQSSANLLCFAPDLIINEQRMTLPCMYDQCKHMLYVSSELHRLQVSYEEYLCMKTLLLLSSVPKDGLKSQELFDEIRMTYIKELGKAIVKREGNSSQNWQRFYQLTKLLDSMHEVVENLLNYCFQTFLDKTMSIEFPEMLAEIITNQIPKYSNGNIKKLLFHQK

CN1CC2(C)CN(C(c3ccccc3)c3ccccc3)CC(C)(C1)C2O (stereo unspecified)
inactive: activity change, negative = inhibition [1] 14.1% | activity, negative = inhibition [2] 2.94% | Potency [3] > 20.6 µM

N#CCSc1nc2c(cc1C#N)CCCCCC2
inactive: activity change, negative = inhibition [1] -14.6% | activity, negative = inhibition [2] 5.36% | Potency [3] > 20.6 µM

Fc1ccccc1-c1nc(NCCCN2CCOCC2)c2ccccc2n1
inactive: activity change, negative = inhibition [1] 0.19% | activity, negative = inhibition [2] -7.69% | Potency [3] > 20.6 µM

CCOC(=O)c1c(SC)nc(SC)c2c1CCC2
inactive: activity change, negative = inhibition [1] -12.6% | activity, negative = inhibition [2] -4.26% | Potency [3] > 20.6 µM

CC(=O)c1cc(CN2CCCCC2)cc(OC(C)C)c1
inactive: activity change, negative = inhibition [1] 15.3% | activity, negative = inhibition [2] 13.1% | Potency [3] > 20.6 µM

CCCCc1c(C)c2ccc(OCC(C)=O)cc2oc1=O
inactive: activity change, negative = inhibition [1] -16.2% | activity, negative = inhibition [2] -0.63% | Potency [3] > 20.6 µM

COc1ccc(CSc2nnc3n(C)c(=O)c4c5c(sc4n23)CCCC5)cc1
inactive: activity change, negative = inhibition [1] -2.6% | activity, negative = inhibition [2] 0.924% | Potency [3] > 20.6 µM

CC(C)c1nc(NCC2CCCO2)c(C#N)c2c1COC(C)(C)C2 (stereo unspecified)
inactive: activity change, negative = inhibition [1] -26.1% | activity, negative = inhibition [2] -3.72% | Potency [3] > 20.6 µM

Cc1c(O)c(CN2CCCC2)cc2c1oc(=O)c1ccccc12
inactive: activity change, negative = inhibition [1] 4.42% | activity, negative = inhibition [2] -9.48% | Potency [3] > 20.6 µM

COCCCNC(=O)c1c(N)n(/N=C/c2cccs2)c2nc3ccccc3nc12
inactive: activity change, negative = inhibition [1] 24.9% | activity, negative = inhibition [2] 21.4% | Potency [3] > 20.6 µM

Cn1c(Cl)cnc1C1CC(=O)c2cc(Cl)ccc2O1 (stereo unspecified)
inactive: activity change, negative = inhibition [1] 14.1% | activity, negative = inhibition [2] 0.321% | Potency [3] > 20.6 µM

CCOc1nc(SCCOc2ccc(C)cc2)nc(N(C)C)n1
inactive: activity change, negative = inhibition [1] -8.15% | activity, negative = inhibition [2] -4.82% | Potency [3] > 20.6 µM

C=CCn1c(=S)[nH]c2nc3c(cc2c1=O)CCCC3
inactive: activity change, negative = inhibition [1] -14.7% | activity, negative = inhibition [2] -11.2% | Potency [3] > 20.6 µM

O=C(NCCN1CCCCC1)/C(=N\O)c1ccccc1
inactive: activity change, negative = inhibition [1] -7.56% | activity, negative = inhibition [2] -1.14% | Potency [3] > 20.6 µM

Cn1c(N2CCOCC2)nc2c1c(=O)n(Cc1ccc(Cl)cc1)c(=O)n2C
inactive: activity change, negative = inhibition [1] 1.13% | activity, negative = inhibition [2] 23.9% | Potency [3] > 20.6 µM

CN1C2C=C3C(C#N)=C(N)C(C#N)(C#N)[C@@H](c4cccs4)C3C1CC2 (stereo partly specified)
inactive: activity change, negative = inhibition [1] 17.2% | activity, negative = inhibition [2] 13.6% | Potency [3] > 20.6 µM

CC(NC(=O)OC(C)(C)C)C(=O)Oc1ccc2ccc(=O)oc2c1 (stereo unspecified)
inactive: activity change, negative = inhibition [1] 24.1% | activity, negative = inhibition [2] 10.7% | Potency [3] > 20.6 µM

CCCc1nc(N2CCCC2)c(C#N)c2c1CCCC2
inactive: activity change, negative = inhibition [1] -2.98% | activity, negative = inhibition [2] 10.3% | Potency [3] > 20.6 µM

CC(C)Sc1nnc2n(CCc3ccccc3)c(=O)c3c4c(sc3n12)COC(C)(C)C4
inactive: activity change, negative = inhibition [1] -19.5% | activity, negative = inhibition [2] -3.01% | Potency [3] > 20.6 µM

CCc1nc2sc3c(c2c(=O)o1)CCCC3
inactive: activity change, negative = inhibition [1] -11.3% | activity, negative = inhibition [2] 3.67% | Potency [3] > 20.6 µM

CCSc1nnc(NC(=O)C(C(F)(F)F)C(F)(F)F)s1
inactive: activity change, negative = inhibition [1] -16.3% | activity, negative = inhibition [2] -21.8% | Potency [3] > 20.6 µM

Cc1nn2cnc3sc4c(c3c2nc1=O)CCCC4
inactive: activity change, negative = inhibition [1] 10.1% | activity, negative = inhibition [2] -8.12% | Potency [3] > 20.6 µM

COc1ccc(CCn2c(=N)c(C(=O)NCc3ccco3)cc3c(=O)n4ccccc4nc32)cc1
inactive: activity change, negative = inhibition [1] -1.64% | activity, negative = inhibition [2] 2.96% | Potency [3] > 20.6 µM

O=c1[nH]c(=O)n(Cc2ccco2)c2c1C(C(F)(F)F)(C(F)(F)F)N=C(c1ccco1)N2
inactive: activity change, negative = inhibition [1] 3.52% | activity, negative = inhibition [2] -26.4% | Potency [3] > 20.6 µM

CSc1nc2[nH]c3c(c2c2nnnn12)CCCC3
inactive: activity change, negative = inhibition [1] -20.6% | activity, negative = inhibition [2] -10.8% | Potency [3] > 20.6 µM

c1coc(-c2nnc3sc(Cc4cccs4)nn23)c1
inactive: activity change, negative = inhibition [1] -15.4% | activity, negative = inhibition [2] -17.3% | Potency [3] > 20.6 µM

C/C(=N\O)c1ccc2[nH]ccc2c1
inactive: activity change, negative = inhibition [1] 2.69% | activity, negative = inhibition [2] 13.9% | Potency [3] > 20.6 µM

CCCCc1cc(=O)oc2c(CN(C)C)c(O)c(Cl)cc12
inactive: activity change, negative = inhibition [1] -6.67% | activity, negative = inhibition [2] 14.1% | Potency [3] > 20.6 µM

Cc1cccc(N(Cc2cc3ccccc3[nH]c2=O)C(=O)c2ccco2)c1C
inactive: activity change, negative = inhibition [1] -19.9% | activity, negative = inhibition [2] -17% | Potency [3] > 20.6 µM

Cc1nc(/N=C(\N)Nc2ccccc2)nc2ccccc12
inactive: activity change, negative = inhibition [1] -14.5% | activity, negative = inhibition [2] -26.3% | Potency [3] > 20.6 µM

CCOC(=O)c1[nH]c2ccc(OC)cc2c1NC(=O)CCN1CCc2ccccc2C1
inactive: activity change, negative = inhibition [1] -5.08% | activity, negative = inhibition [2] -3.49% | Potency [3] > 20.6 µM

CC1(C)Cc2c(C#N)c(OCC(=O)c3ccccc3)nc(-c3ccoc3)c2CO1
inactive: activity change, negative = inhibition [1] 20.6% | activity, negative = inhibition [2] 12.9% | Potency [3] > 20.6 µM

CC(C)Cc1nc(N2CCCCC2)c(C#N)c2c1CCC2
inactive: activity change, negative = inhibition [1] 28.8% | activity, negative = inhibition [2] 9.01% | Potency [3] > 20.6 µM

N#Cc1cc(Oc2cccc3cccnc23)c(-n2nnc3ccccc32)cc1C#N
inactive: activity change, negative = inhibition [1] 11.4% | activity, negative = inhibition [2] 11.7% | Potency [3] > 20.6 µM

COC(=O)c1cc(=O)n2c(-c3ccc(OC)cc3)csc2n1
inactive: activity change, negative = inhibition [1] -2.63% | activity, negative = inhibition [2] 5.85% | Potency [3] > 20.6 µM

Cc1nc(N2CCN(C(=O)c3ccc(Cl)cc3)CC2)c(C#N)c2c1COC(C)(C)C2
inactive: activity change, negative = inhibition [1] -10% | activity, negative = inhibition [2] -17.4% | Potency [3] > 20.6 µM

COc1ccc(CCNc2oc(COc3ccccc3)nc2C#N)cc1
inactive: activity change, negative = inhibition [1] -23% | activity, negative = inhibition [2] -23.3% | Potency [3] > 20.6 µM

COCc1[nH]nc2c1C(c1ccc(OC)cc1)C(C#N)=C(N)O2 (stereo unspecified)
inactive: activity change, negative = inhibition [1] 2.89% | activity, negative = inhibition [2] -11.4% | Potency [3] > 20.6 µM

CCOC(=O)N1CC=C2C(C#N)=C(N)C(C#N)(C#N)[C@H](c3cccs3)[C@H]2C1
inactive: activity change, negative = inhibition [1] 6.03% | activity, negative = inhibition [2] -16% | Potency [3] > 20.6 µM

Cc1ccsc1C1NC(=O)c2c(sc3c2CCCC3)N1 (stereo unspecified)
inactive: activity change, negative = inhibition [1] -25.1% | activity, negative = inhibition [2] -6.73% | Potency [3] > 20.6 µM

Cc1c(C)c2cc(Cl)c(O)c(CN3CCCC(C)C3)c2oc1=O (stereo unspecified)
inactive: activity change, negative = inhibition [1] 14.1% | activity, negative = inhibition [2] -3.87% | Potency [3] > 20.6 µM

COCCCn1cnc2c(c1=O)c1nc3ccccc3nc1n2CCc1ccccc1
inactive: activity change, negative = inhibition [1] -15.7% | activity, negative = inhibition [2] -9.66% | Potency [3] > 20.6 µM

COc1ccccc1N1CCN(CCCCOc2ccc(F)cc2)CC1
inactive: activity change, negative = inhibition [1] 18.8% | activity, negative = inhibition [2] 5.73% | Potency [3] > 20.6 µM

CCCc1cc(Nc2c(C)n(C)n(-c3ccccc3)c2=O)n2c(nc3ccccc32)c1C#N
inactive: activity change, negative = inhibition [1] -3.24% | activity, negative = inhibition [2] 0.163% | Potency [3] > 20.6 µM

C[C@]12CC[C@@H]3c4ccc(O)cc4CC[C@H]3[C@@H]1CC[C@@H]2OC(=O)CCC(=O)O
inactive: activity change, negative = inhibition [1] -5.44% | activity, negative = inhibition [2] -12.1% | Potency [3] > 20.6 µM

CCC(=O)Nc1c(C#N)c2nc3ccccc3nc2n1C1CCCCC1
inactive: activity change, negative = inhibition [1] -0.0903% | activity, negative = inhibition [2] 20.4% | Potency [3] > 20.6 µM

Cc1c(N=Cc2c(O)n(C3CCCCC3)c(=O)[nH]c2=O)c(=O)n(-c2ccccc2)n1C
inactive: activity change, negative = inhibition [1] -6.37% | activity, negative = inhibition [2] -1.79% | Potency [3] > 20.6 µM

CCCCCSc1nc(N2CCOCC2)c2c(c1C#N)CC(C)(C)OC2
inactive: activity change, negative = inhibition [1] -13.1% | activity, negative = inhibition [2] 9.95% | Potency [3] > 20.6 µM

CCN(CC)CCCn1c(C)cc2c(c1=O)C(c1ccccc1)C(C#N)=C(N)O2 (stereo unspecified)
inactive: activity change, negative = inhibition [1] 1.7% | activity, negative = inhibition [2] 2.65% | Potency [3] > 20.6 µM

Cn1c(=O)c2c(nc(NCc3ccco3)n2Cc2ccc(Cl)cc2Cl)n(C)c1=O
inactive: activity change, negative = inhibition [1] 4.86% | activity, negative = inhibition [2] -17.6% | Potency [3] > 20.6 µM

CNC(=O)Nc1cccc(NC(=O)NC)n1
inactive: activity change, negative = inhibition [1] 13% | activity, negative = inhibition [2] 0.623% | Potency [3] > 20.6 µM

COc1ccccc1NC(=O)C1=C(C)NC(SCC(=O)c2ccc(C)cc2)=C(C#N)C1c1ccco1 (stereo unspecified)
inactive: activity change, negative = inhibition [1] -8.91% | activity, negative = inhibition [2] -6.63% | Potency [3] > 20.6 µM

COC(=O)CSc1nc(-c2cccs2)ccc1C#N
inactive: activity change, negative = inhibition [1] -2.59% | activity, negative = inhibition [2] -2.18% | Potency [3] > 20.6 µM

CCc1nnc(NC(=O)CSc2nc(C)c3c(c2C#N)CCCC3)s1
inactive: activity change, negative = inhibition [1] -12.7% | activity, negative = inhibition [2] -23.4% | Potency [3] > 20.6 µM

Cc1c(CCC#N)c(N2CCN(C3CCCCC3)CC2)n2c(nc3ccccc32)c1C#N
inactive: activity change, negative = inhibition [1] -16.9% | activity, negative = inhibition [2] 9.87% | Potency [3] > 20.6 µM

CCCSc1nc(N2CCCC2)c2c(c1C#N)CC(C)(C)OC2
inactive: activity change, negative = inhibition [1] -3.22% | activity, negative = inhibition [2] 6.07% | Potency [3] > 20.6 µM

CCN(CC)c1ccc(C2Nc3cccc4cccc(c34)N2)c(O)c1
inactive: activity change, negative = inhibition [1] -17.3% | activity, negative = inhibition [2] -17.7% | Potency [3] > 20.6 µM
